# Compound activity (PubChem)
# Shown is part of a subset that was picked to be rich in hits.
# ST2 IL33 inh: IL1RL1 inhibition; Q01638; inhibition, % for hits at 17 µM; AID 1259354; AlphaLISA ST2-Fc/biotin-IL-33 interaction, 1 h; 78,000 compounds, 2.3% hits; in the data active means inhibition above about 30%
# Target sequence (Q01638 whole entry, looked up): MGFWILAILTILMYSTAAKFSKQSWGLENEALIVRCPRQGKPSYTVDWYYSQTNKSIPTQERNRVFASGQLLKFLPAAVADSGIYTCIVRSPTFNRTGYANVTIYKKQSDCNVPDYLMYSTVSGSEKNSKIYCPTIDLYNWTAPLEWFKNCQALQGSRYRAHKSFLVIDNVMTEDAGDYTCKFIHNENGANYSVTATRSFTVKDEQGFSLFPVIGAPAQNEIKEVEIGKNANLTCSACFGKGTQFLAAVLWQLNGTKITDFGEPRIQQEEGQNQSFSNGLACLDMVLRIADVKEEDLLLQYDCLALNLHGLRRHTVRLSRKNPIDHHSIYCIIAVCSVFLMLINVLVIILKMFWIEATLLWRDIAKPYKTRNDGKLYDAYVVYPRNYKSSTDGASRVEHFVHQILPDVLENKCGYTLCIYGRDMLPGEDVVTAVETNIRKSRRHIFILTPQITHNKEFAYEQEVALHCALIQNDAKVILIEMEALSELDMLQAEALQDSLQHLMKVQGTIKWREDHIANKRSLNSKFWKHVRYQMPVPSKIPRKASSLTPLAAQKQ
# Hits are given with their value; n = inactive; ! = a repeat was not active.
SMILES,ST2 IL33 inh
Cc1ccc(N(C(=O)c2c(F)cccc2F)C2C=CS(=O)(=O)C2)cc1C (stereo not drawn),n
CCCCC(=O)N1c2ccccc2NC2=C(C(=O)CC(C)(C)C2)C1c1ccc2c(c1)OCO2 (stereo not drawn),n
CCCOc1ccc2oc(=O)c3c(c2c1)CCCN3C(=O)CN1CCN(C(=O)c2ccco2)CC1,n
OC[C@H]1O[C@@H](OCCc2ccccc2)[C@H](O)[C@@H](O)[C@@H]1O,n
Cc1nc(CN(C)Cc2csc(-c3ccccc3)n2)co1,n
CC(C)(C)CC(=O)N[C@@H]1C=C(C(=O)NCCC(N)=O)C[C@@H](O)[C@@H]1O,83.0%
COc1ccc(S(=O)(=O)N2CCN(S(=O)(=O)c3ccc(C)cc3)CC2)cc1,n
O=C(NCCN1CCOCC1)c1cc(-c2ccc(Cl)c(Cl)c2)on1,n
Cc1cccc(NS(=O)(=O)c2cc(C(=O)Nc3ccccc3C)ccc2C)c1,n
COc1ccc(C2=Nn3c(nnc3-c3ccccc3Cl)SC2)cc1,n
Cc1ccc(C)n1-c1ccc(OCC(=O)O)cc1,64.0%
CC(NC(=O)c1ccc(Cl)cc1)c1ccccc1 (stereo not drawn),n
O=[N+]([O-])c1cc(C=Nc2ccc(N3CCOCC3)cc2)ccc1Cl,48.0%
O=C(NCCc1c[nH]c2ccccc12)c1cccn2c(=O)c3sccc3nc12,n
CC(=O)Nc1ccnn1C1CCN(Cc2cc(F)ccc2-n2nc(C)cc2C)CC1,n
Clc1ccccc1Nc1ncnc2ccc(Br)cc12,n
COc1ccc(OC)c(CNS(=O)(=O)c2ccc3[nH]c(=O)sc3c2)c1,n
CCOC(=O)c1sc(NC(=O)CCOc2ccccc2)nc1C,n
CC1(C)CC(=O)C=C(/C=C/c2ccc(N3N=N3)cc2)C1,40.0%
CC(=O)N1C(=O)C(=O)c2ccccc21,n
CCC1=C(c2ccc(OC)cc2)S(=O)(=O)N(CC(=O)Nc2cc(C)ccc2C)C1=O,n
Cc1ccc(Oc2ccc(C(F)(F)F)cc2NC(=O)c2cccnc2)cc1,n
Oc1oc(-c2ccc(Cl)cc2)nc1C=Nc1ccccn1,33.0%
COc1ccc(-n2ccnc2-c2ccc(C3CCCCO3)o2)cn1 (stereo not drawn),n
N#Cc1nc(COc2ccccc2Cl)oc1N1CCC(C(N)=O)CC1,n
SMILES,ST2 IL33 inh
Cc1ccccc1CN1CCC(CN(Cc2cccnc2)C(=O)c2ccccn2)CC1,n
COc1cc(/C=C/C(=O)O)cc(OC)c1OC,n
Cc1ccc(S(=O)(=O)N=C2C=C(Nc3cccc(C(=O)O)c3)C(=O)c3ccccc32)cc1,53%
COc1ccc(OC)c(S(=O)(=O)Nc2ccc(C)cc2)c1,n
CC(C)OCCCNC(=O)c1cc2c(=O)n3ccccc3nc2n1C,n
O=C(c1ccccc1Cl)N1CCN(c2ccc([N+](=O)[O-])cc2)CC1,n
c1ccc2sc([C@H]3CCNC3)nc2c1,32.0%
O=C(NCc1ccccc1)c1ccc2nc3sc4c(c3c(=O)n2c1)CCCC4,n
O=c1oc(-c2ccccc2)nc2c1C1(CCCC1)Cc1ccccc1-2,48.0%
CCC(=O)c1c(C)nn(C)c1C,n
CC1=C(C(=O)OC(C)C)C(c2ccccc2F)C(C#N)=C(N)O1 (stereo not drawn),n
COc1ccccc1CC(=O)Nc1cc(C)c(Cl)cc1OC,n
COc1cc(NC(=O)NC[C@H]2O[C@@H](CO)[C@@H](O)[C@H]2N2CCN(C)CC2)cc(OC)c1,n
Cc1cc(C)n(CCCNC2CCN(CC(C)C)CC2)n1,n
C[C@]12CC[C@@H]3c4ccc(O)cc4CC[C@H]3[C@@H]1CCC2=O,n
Nc1cccc2c1C(=O)N(c1ccc(O)cc1)C2=O,n
O=C(c1ccc(O)cc1)c1c(O)cc(O)c([C@@H]2O[C@H](CO)[C@@H](O)[C@H](O)[C@H]2O)c1O,n
O=C(CSc1nc2ccccc2s1)Nc1nc2ccc([N+](=O)[O-])cc2s1,n
COc1ccc(-c2csc(Nc3ccc(C(=O)O)cc3)n2)cc1OC,n
O=C(C1CCCN(Cc2ccccc2Br)C1)N1CCCC1 (stereo not drawn),n
O=C(NC(Nc1ccc(C(F)(F)F)cc1Cl)C(Cl)(Cl)Cl)c1cccnc1 (stereo not drawn),63.0%
CC1(C)OC(=O)C(=Cc2ccc(I)o2)C(=O)O1,93.0%
c1cc2c(-c3ccc(CN4CCOCC4)cn3)cc(NC3CCCC3)nc2[nH]1,n
CCC1CN(CC(=O)N2CCN(c3ccc(C(=O)OC)cc3)CC2)Cc2ccc(Cl)cc2O1 (stereo not drawn),n
Oc1ccc(N=Cc2nc(-c3ccccc3)oc2O)cc1,n
SMILES,ST2 IL33 inh
CCc1nc2cccnc2n1C1CCN(S(=O)(=O)c2ccc(C(C)(C)C)cc2)CC1,n
CN(C)c1ccc(/C=C2\N=C(c3ccccc3)OC2=O)cc1Br,41%
NC(=O)c1cccnc1N1CCCC(Cc2ccccc2F)(C(=O)O)C1 (stereo not drawn),n
Cc1ccc(OCc2cc(=O)n3oc(C)cc3n2)c(NC(=O)c2cccc(Br)c2)c1,n
CNc1ccccc1C(=O)NCC1CCN(Cc2cccnc2)C1 (stereo not drawn),n
COc1ccccc1/C=C/C1=NC(=C\c2cc(Br)cs2)/C(=O)O1,n
COc1ccc(CN2C[C@H](O)C[C@H]2c2nc(-c3ccc(F)cc3)no2)c(OC)c1OC,47.0%
Cc1ccc(C(C)(C)C)c(OCCN2CCOCC2)c1,n
COc1ccccc1Nc1nc(-c2ccc(F)cc2)cs1,n
OCC(CO)n1ccnc1-c1ccc2nsnc2c1,n
N#Cc1nc(-c2ccc(F)cc2)oc1N1CCOCC1,n
O=C(Nc1ccccc1C1CC1)c1ccc(Cl)cc1,n
Cc1ccc(-n2c(SCc3ccccc3)nc3c(c2=O)SCC3)cc1,30%!
O=c1c(Oc2ccc(F)cc2)coc2c(O)c(O)ccc12,41%
Cc1c(C)n(CC(O)CNC2CCCCC2)c2ccccc12 (stereo not drawn),n
Cc1ccccc1NC(=O)C1C2CCCCC21 (stereo not drawn),n
CCC(C)n1c(=N)c(C(=O)NC2CCCCC2)cc2c(=O)n3ccccc3nc21 (stereo not drawn),n
COc1cc(OC)cc(C(=O)Nc2nc3ccc4sc(C)nc4c3s2)c1,n
CC(C)(C)CC(=O)Nc1ccccc1[N+](=O)[O-],n
O=C(C[C@@H]1CCNC[C@@H]1Cc1cc(COc2ccccc2)on1)N1CCOCC1,n
Cn1c(CC2CCNCC2)nnc1SCc1ncccn1,n
Cc1cccc(NC(=O)CC(=O)NCc2cc(C(C)C)on2)c1C,n
O=C(c1ccco1)N1CCCN(Cc2nc(-c3cccs3)no2)CC1,n
CCNc1ccc(Br)cc1-c1nc2ccccc2n(CC)c1=O,77.0%
O=C(Nc1ccc([N+](=O)[O-])cc1Cl)c1cc(I)ccc1Cl,31%
SMILES,ST2 IL33 inh
CCc1cc(S(=O)(=O)CC)c(S(=O)(=O)CC)s1,n
Cc1ccc(NS(=O)(=O)c2ccc3c(c2)c(=O)n(C)c(=O)n3C)c(C)c1,n
O=C(NC1CCCCC1)c1ccc(CS(=O)(=O)c2ccc(Br)cc2)o1,n
CCCCN(CC)S(=O)(=O)c1ccc(C(=O)Nc2nnc(-c3ccc(F)cc3)o2)cc1,n
O=C1OC(c2cccc(I)c2)=N/C1=C\c1ccc(Br)cc1,n
O=C(CCS(=O)(=O)c1ccc(Br)s1)NCc1ccc(Cl)cc1,n
CC(C)(C)c1ccc(S(=O)(=O)NCc2nc3cccnc3n2Cc2ccccc2)cc1,n
C=CCNC(=O)N[C@H]1[C@H](O)[C@@H](N2CCN(c3ccccc3OC)CC2)[C@@H]2OC[C@H]1O2,n
